DRD3 agonist: agonists of human D3 dopamine receptor; P35462; D3R DiscoveRx beta-arrestin cells, luminescence, 90 min; max activation, %; actives 0.58% (n = 410,000); in the data active = max activation above about 30%
Target sequence (P35462 whole entry, looked up): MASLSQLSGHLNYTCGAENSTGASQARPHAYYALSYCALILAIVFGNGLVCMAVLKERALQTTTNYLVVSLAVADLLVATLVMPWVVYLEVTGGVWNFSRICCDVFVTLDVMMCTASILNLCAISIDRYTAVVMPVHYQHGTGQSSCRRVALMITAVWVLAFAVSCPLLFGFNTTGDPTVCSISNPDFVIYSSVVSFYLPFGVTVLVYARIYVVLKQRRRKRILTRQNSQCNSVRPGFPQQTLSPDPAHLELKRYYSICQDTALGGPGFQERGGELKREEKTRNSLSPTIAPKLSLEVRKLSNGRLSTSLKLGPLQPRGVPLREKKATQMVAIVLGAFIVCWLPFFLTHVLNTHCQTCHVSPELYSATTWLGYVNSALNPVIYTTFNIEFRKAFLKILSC
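Agonist mode: compounds and dopamine controls were applied to plated cells for 90 min at 37 degrees C after an overnight attachment at 1500 cells/well. Luminescent read-out followed 30 - 60 minutes at room temperature with DiscoveRx detection reagent.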
ATXN viability: viability counter-screen for ATXN expression inhibitors | S2 cells (HEK-293 line with an ATXN2-luciferase reporter) viability, CellTiter-Fluor protease fluorescence, 24 h | AID 651635 | actives 0.49% (n = 400,000) | Potency, µM (top dose mostly 56.7 µM), actives largely listed as cytotoxic; also: nearly all actives have a fitted effect of over 40% in size
Integrin act MD: activators of alpha7 integrin expression for muscular dystrophy | actives 0.064% (n = 350,000) | Potency, µM (highest dose often 38.3 µM), actives largely listed as activators | alpha7betagal myoblasts, beta-gal FDG fluorescence, 48 h; also: nearly all actives have a fitted effect of over 60% in size
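alpha7betagal+/- myoblasts (passage 13, 250/well) treated 48 h at 37C with compounds at 1:260 dilution of DMSO stock. Lysed, then beta-galactosidase activity read as FDG fluorescence (ex 480/em 540) after 30 min, with pre-read for autofluorescence.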
IL-1B inflam inh: blocks inflammasome-driven IL-1 beta release | THP-1 LPS/ATP IL-1B secretion, AlphaLISA, 16 h; stronger effect = lower value | activity change, % at 57.5 µM | actives 4.7% (n = 360,000) | AID 743279; in the data active = activity change below about -50%; inconclusive = mostly about -30% to -49%
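Secreted IL-1B measured by AlphaLISA bead assay after 16 h compound exposure of THP-1 cells; compounds (final up to 57.5 uM) added 1 h before LPS (250 ng/mL) and ATP (1.25 mM) stimulation; lower signal means less secretion.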
DRD3 antagonist: antagonists of human D3 dopamine receptor | D3R cells, DiscoveRx beta-arrestin luminescence, antagonist mode; stronger effect = lower value | AID 652054 | P35462 | actives 2.5% (n = 360,000) | max response, negative = inhibition, %; in the data active = max response below about -50%; inconclusive = no clear call, values can overlap the other calls
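Cells plated overnight at 1500 cells/well, then exposed to library compounds with dopamine controls for 90 minutes at 37 degrees C. DiscoveRx reagent added for 30–60 minutes at room temperature; luminescence read, quantitative HTS format.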
ATXN2 expr inh: inhibitors of ATXN2 expression; HEK-293 ATXN2-luciferase reporter, luminescence, 24 h; Potency, µM (series often up to 57 µM), actives largely listed as inhibitors; actives 0.72% (n = 360,000); also: nearly all actives have a fitted effect of over 55% in size
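qHTS (up to 57 uM final) was run with 24 h compound exposure of reporter cells at 37 °C. Each well was multiplexed: SteadyGlo luminescence measured ATXN2-luciferase expression after a fluorogenic Gly-Phe-AFC viability readout (25 uM final).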
A number is an active result; 0 = inactive; ? = inconclusive; - = no result given; [ ] = dose if it differs, or a comment. Only some compounds are listed: those with a hit (about 7% of all), similar ones and a draw of the others. Unless noted, calls follow the shape of the dose curve; as a rule, active = well fitted curve in the direction sought with a large enough effect; inconclusive = small, poorly fitted or top-dose-only effect, or another doubt; inactive = no such curve, though single readings can be large; an effect the other way counts as inactive or inconclusive.

SMILES | DRD3 agonist | ATXN viability | Integrin act MD | IL-1B inflam inh | DRD3 antagonist | ATXN2 expr inh
O=C(Cc1cccs1)N/N=C\c1ccc([N+](=O)[O-])s1 | 0 | ? | 0 | 0 | 0 | -
CC(=O)c1cccc(Nc2nc(N3CCOCC3)nc(N3CCOCC3)n2)c1 | 0 | 0 | 0 | 0 | 0 | 0
Cc1ccc(C(=O)CSC2=C(C#N)C(c3ccco3)C3=C(CC(C)(C)CC3=O)N2)cc1 (stereo not given) | 0 | 0 | 0 | -85 | -59 | 0
COc1ccc(N2CCN(C(=O)c3cccc(F)c3)CC2)c([N+](=O)[O-])c1 | 0 | 0 | 0 | -52.5 | 0 | 0
COc1ccc(CCN(C)Cc2c(O)ccc3cc(Br)ccc23)cc1OC | 0 | 0 | 0 | -94 | 0 | 0
CC(C)CC(=O)N=C1SC2CS(=O)(=O)CC2N1Cc1ccccc1 (stereo not given) | 0 | 0 | 0 | 0 | 0 | 0[11.3 µM]
CSCCOC(=O)COc1ccc(/C=N/NC(=O)c2nn(C)cc2Cl)cc1 | 0 | 0 | 0 | -69.4 | 0 | 0
O=C(O)c1ccc(NC(=O)c2cn(-c3ccccc3)nc2-c2ccc(F)cc2)cc1 | 0 | 0 | 0 | 0 | 0 | 0
Cc1ccc(C)c(OCCn2cc(C(=O)c3ccco3)c3ccccc32)c1 | 0 | 0 | - | - | - | 0
O=C(N/N=C/c1coc2ccccc2c1=O)c1cccc([N+](=O)[O-])c1 | 0 | 0 | 0 | 0 | 0 | 0
O=C(O)c1cccc(N/N=C/c2cc(Br)cc(Br)c2O)c1 | 0 | 0 | 0 | 0 | -64 | 0
CCOC(=O)Cn1nc(-c2ccc(C)cc2)c2ccccc2c1=O | 0 | 0 | 0 | 0 | 0 | 0
CCOC(=O)c1cccc(NC(=O)c2ccc3nc(Cc4ccccc4)oc3c2)c1 | 0 | 0.794µM | - | - | - | ?
O=C(COC(=O)C1CCN(S(=O)(=O)c2cccs2)CC1)Nc1ccc(F)cc1Cl | 0 | 0 | 0 | 0 | 0 | 0
Cc1ccc(Nc2nc(N)c([N+](=O)[O-])c(N3CCCC(C)C3)n2)cc1C (stereo not given) | 0 | ? | 0 | -98 | 0 | 0
CCc1nc2c(OCCC3CCCCC3)cccn2c1N(C)C(=O)C1CC1 | 0 | - | - | 0 | -66 | 0
CN(CCC#N)C(=O)COC(=O)c1c2c(nc3ccccc13)/C(=C\c1ccco1)CC2 | 0 | - | 0 | -63 | 0 | 0
O=C(c1ccccc1F)N1CCN=C1SCc1cccnc1 | 0 | 0 | 0 | 0 | 0 | 0
Cc1ccc(-n2nc3c(c2NC(=O)c2ccc4c(c2)OCO4)CS(=O)(=O)C3)c(C)c1 | 0 | 0 | 0 | ? | 0 | 0
COc1cc2c(cc1OC)C(C)N(C(=O)/C=C/c1cc(OC)c(OC)c(OC)c1)CC2 (stereo not given) | 0 | 0 | 0 | 0 | 0 | 0
CCCCNc1nc2sc3c(c2c(=O)n1-c1cccc(Cl)c1)CCN(C)C3 | 0 | 0 | 0 | 0 | 0 | 0
O=C(OCc1cn([C@@H]2CN(CC3CCCCC3)[C@@H](c3ccccc3)C[C@H]2O)nn1)c1ccccc1 | 0 | 25µM | 0 | 0 | 0 | ?
O=C(NCC(=O)N1CCN(S(=O)(=O)c2ccccc2F)CC1)c1ccc2c(c1)OCO2 | 0 | 0 | 0 | 0 | 0 | 0
COc1cc(C(=O)Nc2ccc(-c3nc4cc(C)c(C)cc4o3)cc2)cc(OC)c1OC | 0 | 0 | - | - | - | 0
CCOc1ccccc1NC(=O)c1ccccc1-c1nc(-c2ccccc2OC)no1 | 0 | ? | 0 | 0 | 0 | ?
SMILES | DRD3 agonist | ATXN viability | Integrin act MD | IL-1B inflam inh | DRD3 antagonist | ATXN2 expr inh
O=C(O)CNS(=O)(=O)c1ccc2c(c1)C(=O)c1cc(S(=O)(=O)NCC(=O)O)ccc1-2 | 0 | 0 | 0 | 0 | 0 | 0
NC(=O)c1cc([N+](=O)[O-])c(Cl)cc1NCc1cccnc1 | 0 | 0 | 0 | -77 | 0 | 0
Cc1ccccc1NC(=O)CSc1nc(COc2ccccc2)nc2ccccc12 | 0 | 0 | 0 | 0 | 0 | ?
COc1ccc(CN2CCN(c3ncccn3)CC2)c(C)c1C | 71 | 0 | 0 | 0 | 0 | -
COc1cc(C)c(/C=C/C(C)=C/C=C/C(C)=C/C(=O)O)c(C)c1C | 0 | 0 | - | 0 | 0 | 0
Cc1ccccc1C(=O)NC1CC2CCCC(C1)N2Cc1ccc(Cl)cc1 (stereo not given) | 0 | 0 | ? | ? | -96.9 | 0
OCCN1CCN(CCOc2ccccc2-c2ccccc2)CC1 | 0 | 0 | 0 | 0 | -85 | 0
O=[N+]([O-])c1ccc(CN2CCN(Cc3c[nH]c4ccccc34)CC2)cc1 | 0 | 0 | 0 | -69 | ? | 0
Cc1ccc(-n2c(C)cc(C(=O)C(=O)Nc3ccccc3)c2C)c(C)c1 | 0 | 0 | - | - | - | 0
c1ccc(CN2CCC3(CC2)Nc2ccccc2CO3)cc1 | 0 | 0 | 0[7.66 µM] | 0 | 0 | ?
CCOc1ccc(CCNC(=O)CCc2c(C)nc3c(c(C)nn3-c3ccccc3)c2C)cc1OCC | 0 | 0 | - | - | - | 0
CCCCCC(=O)N1C[C@H](O)[C@@H](n2cc(-c3ccc(F)cc3)nn2)C[C@@H]1c1ccc(Cl)cc1 | 0 | ? | 0 | ? | ? | ?
COc1cc2c(cc1OC)C(c1cccc([N+](=O)[O-])c1)N(C(=O)c1ccccc1C(=O)O)CC2 (stereo not given) | 0 | 0 | 0 | -57.9 | 0 | 0
CCN(CC)CCSc1nc2ccccc2n1Cc1ccccc1 | 0 | 0 | 0 | 0 | -54 | ?
O=C(Nc1cccc([N+](=O)[O-])c1)C1CCN(C(=O)Cc2ccccc2)CC1 | 0 | 0 | 0 | 0 | ? | 0
Oc1cccc2ccc(/C=C/c3c(F)cccc3Cl)nc12 | 0 | 0 | 0 | 0 | ? | 0
Cc1cccc(-n2cc(-c3ccccc3)c3c(N4CCC(C)CC4)ncnc32)c1 | 0 | - | - | - | - | -
CCC(C)(C)NC(=O)CN(C(=O)c1ccc(N2CCCC2)nc1)c1ccc(F)cc1 | 0 | ? | 0 | 0 | 0 | -
Cc1ccc(Nc2nc(N)nc(CCl)n2)cc1 | 0 | - | 0 | - | 0 | 11µM
COc1cc2sc3ccc(-c4ccc(CN5CCOCC5)cc4)cc3c(=O)c2cc1OC | 118 | ? | 0 | 0 | 0 | 0
CC(C)c1ccc2nc(NC(=O)C3CC3)sc2c1 | 0 | 0 | 0 | -57.3 | 0 | 0
COCCOC(=O)c1c(C)oc2ccc(O)c(CN3CCC(C)CC3)c12 (tested in a mixture with another compound) | 0 | 0 | 0 | -52 | 0 | 0
C[C@H](CO)N1C[C@H](C)[C@@H](CN(C)C(=O)Nc2ccc(C(F)(F)F)cc2)Oc2c(NC(=O)NC3CCCCC3)cccc2C1=O | 0 | 28µM | 0 | ? | 0 | ?
C#C[C@@]1(O)CC[C@@H]2[C@@H]3CCC4=CC(=O)CC[C@@H]4[C@H]3CC[C@]21C | - | 0 | - | - | - | -
